Results as given in ChEMBL document CHEMBL1961873, “Compounds: GSK PKIS; Assays: Nanosyn kinase panel” (2012).

Tests used:
[1] = molecular target: T1, Mitogen-activated protein kinase 12 (Homo sapiens) (UniProt P53778); settings: at 1 µM;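 further: values are averaged p38gamma kinase inhibition readings, compounds tested at 1 µM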
T1 sequence (whole entry): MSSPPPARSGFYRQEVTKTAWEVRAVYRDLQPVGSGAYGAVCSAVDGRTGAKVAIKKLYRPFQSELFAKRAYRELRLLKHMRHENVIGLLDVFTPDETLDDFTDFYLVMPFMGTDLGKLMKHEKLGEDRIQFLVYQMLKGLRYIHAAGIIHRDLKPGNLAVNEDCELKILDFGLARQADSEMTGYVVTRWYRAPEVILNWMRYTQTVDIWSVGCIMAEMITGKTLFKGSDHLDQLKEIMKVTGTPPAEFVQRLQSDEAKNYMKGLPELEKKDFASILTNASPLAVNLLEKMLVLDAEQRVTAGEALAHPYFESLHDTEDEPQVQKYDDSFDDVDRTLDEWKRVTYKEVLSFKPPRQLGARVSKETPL

[2] = molecular target: SRSF protein kinase 1 (Homo sapiens) (UniProt Q96SB4); settings: at 0.1 µM
[3] = molecular target: SRSF protein kinase 1 (Homo sapiens) (UniProt Q96SB4); settings: at 1 µM
[4] = molecular target: Phosphatidylinositol 4,5-bisphosphate 3-kinase catalytic subunit alpha isoform (Homo sapiens) (UniProt P42336); settings: at 0.1 µM
[5] = molecular target: Phosphatidylinositol 4,5-bisphosphate 3-kinase catalytic subunit alpha isoform (Homo sapiens) (UniProt P42336); settings: at 1 µM
[6] = molecular target: T2, Phosphatidylinositol 4,5-bisphosphate 3-kinase catalytic subunit delta isoform (Homo sapiens) (UniProt O00329); settings: at 0.1 µM
T2 sequence (whole entry): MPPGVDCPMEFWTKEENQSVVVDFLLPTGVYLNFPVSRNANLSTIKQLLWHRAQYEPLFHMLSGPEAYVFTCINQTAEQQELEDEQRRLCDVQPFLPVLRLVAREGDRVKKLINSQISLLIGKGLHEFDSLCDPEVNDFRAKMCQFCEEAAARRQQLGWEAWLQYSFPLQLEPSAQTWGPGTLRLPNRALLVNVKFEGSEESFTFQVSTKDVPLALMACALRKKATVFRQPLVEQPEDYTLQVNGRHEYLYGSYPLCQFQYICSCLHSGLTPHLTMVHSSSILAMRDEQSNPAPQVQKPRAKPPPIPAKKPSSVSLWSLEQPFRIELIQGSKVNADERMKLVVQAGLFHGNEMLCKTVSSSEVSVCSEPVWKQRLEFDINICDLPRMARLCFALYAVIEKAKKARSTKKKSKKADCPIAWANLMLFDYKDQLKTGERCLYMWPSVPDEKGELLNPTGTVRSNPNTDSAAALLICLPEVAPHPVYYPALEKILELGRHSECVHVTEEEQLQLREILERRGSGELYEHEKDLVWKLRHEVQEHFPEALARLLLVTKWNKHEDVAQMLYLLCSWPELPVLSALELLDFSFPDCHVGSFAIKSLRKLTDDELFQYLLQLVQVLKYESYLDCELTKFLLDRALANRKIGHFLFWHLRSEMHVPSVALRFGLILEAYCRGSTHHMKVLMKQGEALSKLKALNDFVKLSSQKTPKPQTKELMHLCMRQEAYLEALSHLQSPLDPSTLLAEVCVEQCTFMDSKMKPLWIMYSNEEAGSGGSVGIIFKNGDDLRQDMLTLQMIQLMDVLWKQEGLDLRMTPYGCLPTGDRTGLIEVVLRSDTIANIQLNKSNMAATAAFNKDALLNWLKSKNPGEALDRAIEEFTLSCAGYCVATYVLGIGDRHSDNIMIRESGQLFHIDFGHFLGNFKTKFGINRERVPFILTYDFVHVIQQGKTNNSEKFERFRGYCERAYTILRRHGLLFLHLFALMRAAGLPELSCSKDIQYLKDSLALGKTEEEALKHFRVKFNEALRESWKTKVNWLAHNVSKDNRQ

[7] = molecular target: T2, Phosphatidylinositol 4,5-bisphosphate 3-kinase catalytic subunit delta isoform (Homo sapiens); settings: at 1 µM
[8] = molecular target: Phosphatidylinositol 4-kinase beta (Homo sapiens) (UniProt Q9UBF8); settings: at 0.1 µM
[9] = molecular target: Phosphatidylinositol 4-kinase beta (Homo sapiens) (UniProt Q9UBF8); settings: at 1 µM
[10] = molecular target: Sphingosine kinase 1 (Homo sapiens) (UniProt Q9NYA1); settings: at 0.1 µM
[11] = molecular target: Sphingosine kinase 1 (Homo sapiens) (UniProt Q9NYA1); settings: at 1 µM
[12] = molecular target: T3, Sphingosine kinase 2 (Homo sapiens) (UniProt Q9NRA0); settings: at 0.1 µM
T3 sequence (whole entry): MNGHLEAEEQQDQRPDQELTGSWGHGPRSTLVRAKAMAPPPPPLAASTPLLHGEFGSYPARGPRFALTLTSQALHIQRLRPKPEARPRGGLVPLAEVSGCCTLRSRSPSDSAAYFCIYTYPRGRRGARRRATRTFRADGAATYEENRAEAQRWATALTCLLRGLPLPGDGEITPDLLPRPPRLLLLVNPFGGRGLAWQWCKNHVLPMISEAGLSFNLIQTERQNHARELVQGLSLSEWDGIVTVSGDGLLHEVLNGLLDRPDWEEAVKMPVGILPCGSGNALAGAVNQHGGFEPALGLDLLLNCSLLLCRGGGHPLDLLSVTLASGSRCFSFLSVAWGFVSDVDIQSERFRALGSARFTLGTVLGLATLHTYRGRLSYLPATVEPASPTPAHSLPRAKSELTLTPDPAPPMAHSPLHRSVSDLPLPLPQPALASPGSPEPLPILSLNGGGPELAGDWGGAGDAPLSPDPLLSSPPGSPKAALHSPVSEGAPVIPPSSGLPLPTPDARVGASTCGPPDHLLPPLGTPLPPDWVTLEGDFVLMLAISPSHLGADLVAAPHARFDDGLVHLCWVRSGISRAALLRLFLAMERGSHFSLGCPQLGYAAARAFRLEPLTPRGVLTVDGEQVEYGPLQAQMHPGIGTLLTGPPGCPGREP

[13] = molecular target: T3, Sphingosine kinase 2 (Homo sapiens); settings: at 1 µM
[14] = molecular target: Casein kinase II subunit alpha (Homo sapiens) (UniProt P68400); settings: at 0.1 µM
[15] = molecular target: Casein kinase II subunit alpha (Homo sapiens) (UniProt P68400); settings: at 1 µM
[16] = molecular target: T4, Inhibitor of nuclear factor kappa-B kinase subunit alpha (Homo sapiens) (UniProt O15111); settings: at 0.1 µM
T4 sequence (whole entry): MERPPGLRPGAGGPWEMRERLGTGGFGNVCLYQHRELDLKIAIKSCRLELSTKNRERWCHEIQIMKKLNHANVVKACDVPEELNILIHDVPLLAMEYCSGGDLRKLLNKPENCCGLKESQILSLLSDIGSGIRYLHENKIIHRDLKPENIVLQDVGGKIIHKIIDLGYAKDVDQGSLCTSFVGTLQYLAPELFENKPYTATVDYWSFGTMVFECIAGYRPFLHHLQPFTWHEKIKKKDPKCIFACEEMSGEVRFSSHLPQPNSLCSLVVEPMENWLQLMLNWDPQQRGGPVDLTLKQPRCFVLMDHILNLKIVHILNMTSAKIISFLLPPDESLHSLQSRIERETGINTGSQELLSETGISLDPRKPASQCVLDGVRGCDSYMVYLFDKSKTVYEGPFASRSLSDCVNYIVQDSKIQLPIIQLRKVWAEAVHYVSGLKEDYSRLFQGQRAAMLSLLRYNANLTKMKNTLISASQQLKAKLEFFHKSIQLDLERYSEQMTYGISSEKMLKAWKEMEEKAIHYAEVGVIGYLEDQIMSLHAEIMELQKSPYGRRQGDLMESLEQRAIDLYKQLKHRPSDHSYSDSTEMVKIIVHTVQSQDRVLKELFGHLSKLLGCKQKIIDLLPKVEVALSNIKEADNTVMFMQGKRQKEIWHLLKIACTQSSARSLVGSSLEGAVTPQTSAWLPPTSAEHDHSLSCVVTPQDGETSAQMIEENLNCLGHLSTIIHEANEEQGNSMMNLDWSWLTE

[17] = molecular target: T4, Inhibitor of nuclear factor kappa-B kinase subunit alpha (Homo sapiens); settings: at 1 µM
[18] = molecular target: T5, Inhibitor of nuclear factor kappa-B kinase subunit beta (Homo sapiens) (UniProt O14920); settings: at 0.1 µM
T5 sequence (whole entry): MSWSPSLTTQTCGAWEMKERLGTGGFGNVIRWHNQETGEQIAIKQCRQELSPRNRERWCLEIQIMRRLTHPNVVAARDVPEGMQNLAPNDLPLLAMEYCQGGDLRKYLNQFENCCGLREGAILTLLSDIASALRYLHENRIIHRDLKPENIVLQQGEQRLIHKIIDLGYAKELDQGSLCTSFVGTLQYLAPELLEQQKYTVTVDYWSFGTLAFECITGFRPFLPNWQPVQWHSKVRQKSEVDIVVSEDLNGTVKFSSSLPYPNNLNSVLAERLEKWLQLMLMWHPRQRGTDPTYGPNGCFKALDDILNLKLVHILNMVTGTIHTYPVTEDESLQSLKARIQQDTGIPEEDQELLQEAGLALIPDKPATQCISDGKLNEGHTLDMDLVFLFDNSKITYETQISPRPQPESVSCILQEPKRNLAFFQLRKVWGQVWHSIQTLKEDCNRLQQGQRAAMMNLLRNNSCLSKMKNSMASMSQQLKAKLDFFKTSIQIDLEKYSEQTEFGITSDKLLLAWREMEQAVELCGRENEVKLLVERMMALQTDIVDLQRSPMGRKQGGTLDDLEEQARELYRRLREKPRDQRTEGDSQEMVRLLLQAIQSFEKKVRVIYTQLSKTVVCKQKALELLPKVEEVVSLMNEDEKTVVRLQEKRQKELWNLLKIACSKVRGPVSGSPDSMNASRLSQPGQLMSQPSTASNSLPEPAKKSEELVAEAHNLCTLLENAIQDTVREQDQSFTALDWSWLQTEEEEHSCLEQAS

[19] = molecular target: T5, Inhibitor of nuclear factor kappa-B kinase subunit beta (Homo sapiens); settings: at 1 µM
[20] = molecular target: T6, Inhibitor of nuclear factor kappa-B kinase subunit epsilon (Homo sapiens) (UniProt Q14164); settings: at 0.1 µM;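 further: mean inhibition of IKKε reported, from the GSK PKIS dataset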
T6 sequence (whole entry): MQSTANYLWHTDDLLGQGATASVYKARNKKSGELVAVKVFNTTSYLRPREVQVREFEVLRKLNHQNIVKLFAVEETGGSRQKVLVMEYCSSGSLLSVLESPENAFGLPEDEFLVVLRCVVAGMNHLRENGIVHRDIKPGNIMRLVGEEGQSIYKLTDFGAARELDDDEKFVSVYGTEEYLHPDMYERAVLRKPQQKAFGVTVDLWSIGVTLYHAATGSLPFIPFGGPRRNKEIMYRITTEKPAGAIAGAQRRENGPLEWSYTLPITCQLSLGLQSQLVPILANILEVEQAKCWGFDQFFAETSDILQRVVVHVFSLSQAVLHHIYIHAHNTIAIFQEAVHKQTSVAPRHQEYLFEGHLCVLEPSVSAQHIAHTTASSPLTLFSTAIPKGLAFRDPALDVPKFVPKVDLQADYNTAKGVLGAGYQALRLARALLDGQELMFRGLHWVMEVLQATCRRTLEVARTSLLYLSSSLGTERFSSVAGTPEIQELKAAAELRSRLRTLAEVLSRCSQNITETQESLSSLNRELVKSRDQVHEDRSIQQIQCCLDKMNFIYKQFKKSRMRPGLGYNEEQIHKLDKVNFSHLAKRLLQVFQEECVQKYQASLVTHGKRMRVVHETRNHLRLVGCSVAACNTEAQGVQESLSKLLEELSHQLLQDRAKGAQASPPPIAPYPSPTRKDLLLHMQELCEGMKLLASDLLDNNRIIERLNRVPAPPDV

Phosphatidylinositol 4,5-bisphosphate 3-kinase catalytic subunit alpha isoform (Homo sapiens), sequence (P42336 whole entry, canonical isoform): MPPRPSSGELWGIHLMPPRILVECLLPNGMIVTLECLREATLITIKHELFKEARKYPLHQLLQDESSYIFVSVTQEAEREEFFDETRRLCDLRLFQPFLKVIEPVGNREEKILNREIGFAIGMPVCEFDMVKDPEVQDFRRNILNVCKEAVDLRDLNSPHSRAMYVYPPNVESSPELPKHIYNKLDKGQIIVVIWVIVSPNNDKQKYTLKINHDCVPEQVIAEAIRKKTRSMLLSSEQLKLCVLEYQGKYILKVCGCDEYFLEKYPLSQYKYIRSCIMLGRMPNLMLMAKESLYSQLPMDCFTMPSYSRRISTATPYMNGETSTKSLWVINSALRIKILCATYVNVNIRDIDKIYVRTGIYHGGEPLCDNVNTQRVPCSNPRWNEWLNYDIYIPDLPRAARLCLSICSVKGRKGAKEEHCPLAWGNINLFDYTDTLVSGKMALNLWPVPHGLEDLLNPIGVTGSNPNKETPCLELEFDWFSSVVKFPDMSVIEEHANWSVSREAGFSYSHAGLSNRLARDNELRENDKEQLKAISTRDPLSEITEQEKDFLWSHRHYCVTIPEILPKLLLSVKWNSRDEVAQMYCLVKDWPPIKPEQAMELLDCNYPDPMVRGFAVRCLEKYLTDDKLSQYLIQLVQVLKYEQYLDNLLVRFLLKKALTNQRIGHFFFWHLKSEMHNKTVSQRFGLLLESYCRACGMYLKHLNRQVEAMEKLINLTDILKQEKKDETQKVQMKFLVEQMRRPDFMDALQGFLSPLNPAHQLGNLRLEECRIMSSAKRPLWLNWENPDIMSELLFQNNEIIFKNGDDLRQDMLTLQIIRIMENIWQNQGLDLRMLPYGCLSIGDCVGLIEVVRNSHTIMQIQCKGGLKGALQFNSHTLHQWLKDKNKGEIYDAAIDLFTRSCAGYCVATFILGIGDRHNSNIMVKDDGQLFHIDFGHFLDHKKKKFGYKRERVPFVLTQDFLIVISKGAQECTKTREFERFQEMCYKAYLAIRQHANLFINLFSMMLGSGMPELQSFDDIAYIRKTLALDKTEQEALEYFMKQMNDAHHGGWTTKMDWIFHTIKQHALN
SRSF protein kinase 1 (Homo sapiens), sequence (Q96SB4 whole entry, canonical isoform): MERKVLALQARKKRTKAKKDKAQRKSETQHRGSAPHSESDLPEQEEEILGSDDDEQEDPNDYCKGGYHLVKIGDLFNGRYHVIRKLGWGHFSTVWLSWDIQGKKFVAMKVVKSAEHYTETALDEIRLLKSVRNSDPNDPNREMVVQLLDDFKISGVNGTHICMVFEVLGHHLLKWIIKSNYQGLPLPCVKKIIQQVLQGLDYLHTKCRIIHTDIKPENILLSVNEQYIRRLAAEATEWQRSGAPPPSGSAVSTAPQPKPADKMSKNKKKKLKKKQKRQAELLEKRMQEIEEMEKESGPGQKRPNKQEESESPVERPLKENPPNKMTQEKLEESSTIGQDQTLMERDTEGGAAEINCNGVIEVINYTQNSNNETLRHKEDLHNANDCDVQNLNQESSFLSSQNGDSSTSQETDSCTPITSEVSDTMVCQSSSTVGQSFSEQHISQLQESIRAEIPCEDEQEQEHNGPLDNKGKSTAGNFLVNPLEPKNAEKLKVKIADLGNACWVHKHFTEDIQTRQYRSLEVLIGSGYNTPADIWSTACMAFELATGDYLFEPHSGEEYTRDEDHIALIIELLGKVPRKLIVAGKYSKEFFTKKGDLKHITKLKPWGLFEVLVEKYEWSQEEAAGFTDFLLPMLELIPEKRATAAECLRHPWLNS
Sphingosine kinase 1 (Homo sapiens), sequence (Q9NYA1 whole entry): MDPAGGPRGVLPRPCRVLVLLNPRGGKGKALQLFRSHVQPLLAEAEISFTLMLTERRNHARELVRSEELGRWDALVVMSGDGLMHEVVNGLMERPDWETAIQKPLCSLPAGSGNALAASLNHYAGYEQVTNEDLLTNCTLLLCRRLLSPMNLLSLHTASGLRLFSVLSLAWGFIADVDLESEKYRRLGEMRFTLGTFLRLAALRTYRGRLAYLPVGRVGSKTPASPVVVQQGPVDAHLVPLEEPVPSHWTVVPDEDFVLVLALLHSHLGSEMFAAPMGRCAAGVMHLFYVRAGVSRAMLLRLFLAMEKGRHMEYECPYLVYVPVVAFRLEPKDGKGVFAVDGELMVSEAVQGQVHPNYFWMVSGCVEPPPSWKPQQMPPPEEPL
Casein kinase II subunit alpha (Homo sapiens), sequence (P68400 whole entry, looked up): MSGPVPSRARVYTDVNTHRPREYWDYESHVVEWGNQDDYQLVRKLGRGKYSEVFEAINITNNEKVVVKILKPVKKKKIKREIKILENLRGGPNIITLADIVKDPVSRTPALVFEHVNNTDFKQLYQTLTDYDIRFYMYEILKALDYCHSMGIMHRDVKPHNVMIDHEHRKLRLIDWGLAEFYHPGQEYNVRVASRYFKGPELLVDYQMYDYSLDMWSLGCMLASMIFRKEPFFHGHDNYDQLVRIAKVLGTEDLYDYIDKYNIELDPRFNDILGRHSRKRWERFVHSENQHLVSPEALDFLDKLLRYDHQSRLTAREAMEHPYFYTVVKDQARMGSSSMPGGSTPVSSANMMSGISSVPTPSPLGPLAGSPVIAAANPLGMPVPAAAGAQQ
Phosphatidylinositol 4-kinase beta (Homo sapiens), sequence (Q9UBF8 2-816 limits assumed): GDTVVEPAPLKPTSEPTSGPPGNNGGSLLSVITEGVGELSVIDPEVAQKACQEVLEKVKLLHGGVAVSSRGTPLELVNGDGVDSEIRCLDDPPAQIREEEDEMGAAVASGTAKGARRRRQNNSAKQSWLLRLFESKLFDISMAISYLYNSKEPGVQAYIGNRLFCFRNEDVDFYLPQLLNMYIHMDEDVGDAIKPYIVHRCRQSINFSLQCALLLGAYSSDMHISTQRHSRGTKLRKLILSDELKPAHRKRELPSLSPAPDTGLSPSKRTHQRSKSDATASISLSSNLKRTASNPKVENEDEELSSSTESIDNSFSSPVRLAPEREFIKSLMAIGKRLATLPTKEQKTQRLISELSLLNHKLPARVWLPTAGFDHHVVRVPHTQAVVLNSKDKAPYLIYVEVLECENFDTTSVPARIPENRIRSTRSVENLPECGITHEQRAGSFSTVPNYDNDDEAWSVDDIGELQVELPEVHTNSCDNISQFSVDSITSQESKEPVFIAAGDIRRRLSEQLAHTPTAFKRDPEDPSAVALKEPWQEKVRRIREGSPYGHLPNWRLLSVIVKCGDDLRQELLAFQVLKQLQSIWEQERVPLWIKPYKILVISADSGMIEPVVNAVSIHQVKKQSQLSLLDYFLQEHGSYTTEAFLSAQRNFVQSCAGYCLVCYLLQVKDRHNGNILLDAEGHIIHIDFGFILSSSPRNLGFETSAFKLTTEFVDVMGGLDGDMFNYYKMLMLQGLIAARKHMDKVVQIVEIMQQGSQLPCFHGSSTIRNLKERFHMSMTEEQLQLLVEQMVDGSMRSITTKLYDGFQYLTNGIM

Compound | inhibition [1] [%] | inhibition [2] [%] | inhibition [3] [%] | inhibition [4] [%] | inhibition [5] [%] | inhibition [6] [%] | inhibition [7] [%] | inhibition [8] [%] | inhibition [9] [%] | inhibition [10] [%] | inhibition [11] [%] | inhibition [12] [%] | inhibition [13] [%] | inhibition [14] [%] | inhibition [15] [%] | inhibition [16] [%] | inhibition [17] [%] | inhibition [18] [%] | inhibition [19] [%] | inhibition [20] [%]
C[C@@H](Oc1cc(-n2cnc3ccc(OC[C@@H](O)CO)cc32)sc1C(N)=O)c1ccccc1Cl | -1.21 | -0.36 | -1.3 | -0.06 | 13.4 | 1.99 | 34.9 | 3.09 | -1.09 | -2.33 | 0.3 | 0 | 0.27 | 1.09 | 10.2 | -0.83 | -3.48 | -3.56 | -1.92 | -2.16
CCCN1CCCC(c2ccc(Nc3nc(Nc4cc(F)ccc4C(N)=O)c4cc[nH]c4n3)c(OC)c2)C1 (stereo not given) | 3.39 | -0.71 | 7.5 | 2.9 | 5.55 | 2.18 | 9.74 | -3.21 | -1.21 | -0.22 | 3.56 | 1.62 | -1.24 | 33.5 | 66.2 | 6.24 | 4.21 | 8.08 | 4.25 | 4.93
NS(=O)(=O)c1ccc(Nc2cc(-c3cccc(O)c3)n[nH]2)cc1 | 3.15 | -3.05 | -2.8 | 4.26 | 7.56 | 2.48 | 4.98 | -1.18 | -1.14 | 1.67 | -2.64 | 0.05 | -0.8 | 2.68 | 3.26 | 2.32 | 2.31 | 4.33 | 5.24 | 6.1
